# Laboratory results published in PubChem BioAssay (NCI).
# The panel holds about 83,000 compounds, 20% with a hit somewhere; the sample as a whole holds those more often.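 Note: values are percent growth. 100 is the growth of untreated cells, values between 100 and 0 indicate rising inhibition; between -100 and 0 indicates cell death.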 Active and inactive are the calls of the source. The calls were made as follows: active = growth percent below 10; inactive = the rest.
# System: HL-60(TB) leukemia
# Test: NCI-60 one-dose screen, 48 h (100 = growth as untreated, 0 = no growth, -100 = all killed)
# Details: 10 µM unless noted
row,SMILES,growth
1,COc1ccc(-c2c[nH]c(C(=O)O)c2-c2cc(OC)c(OC)c(OC)c2)cc1,-13.8% (active)
2,COc1ccc(C(=O)C[C@]2(O)C(=O)Nc3c(Cl)ccc(Cl)c32)cc1,-6.62% (active)
3,CSc1nc2ccccc2cc1/C=[N+](\[O-])c1ccccc1,-13.4% (active)
4,CN1CCN(c2ccc(-c3cc4c(Nc5ccc(F)c(Cl)c5)ncnn4c3)cn2)CC1,72.8% (inactive)
5,CN(C)c1ccc(-c2ccc(-c3ccc(C(=N)N)cc3)s2)cc1,14.4% (inactive)
6,Cc1ccc2oc(=O)cc(C3C(C#N)=C(N)Oc4c3ccc3ccccc43)c2c1 (stereo not given),53.1% (inactive)
7,CN(CCCCCCCCNc1ccnc2ccccc12)Cc1ccc(-c2ccc(-c3ccc(C#N)cc3)s2)cc1,-58.4% (active)
8,C#C[C@@]1(O)[C@@H](CO)O[C@@H](n2cc(I)c3c(N)ncnc32)[C@@H]1O,-56.6% (active)
9,CC/C=C\CCC/C=C1/C(=O)C=C[C@@H]1C/C=C\CCCC(=O)O,10.9% (inactive)
10,CCN(CC)Cc1cc(Nc2ccnc3ccc(OC)cc23)ccc1O,32.5% (inactive)
11,NNc1ccc(S(N)(=O)=O)cc1,75.9% (inactive)
12,O=C1c2cccnc2C(=O)c2nc3cc(N4CCN(C5CC5)CC4)ccc3nc21,-43.1% (active)
13,COc1ccc(/C=C2\CN(C(=O)C(Cl)Cl)C/C(=C\c3ccc(OC)c(OC)c3)C2=O)cc1OC,-11.4% (active)
14,O=C(C[N+](=O)[O-])c1ccc(Cl)cc1,104% (inactive)
15,CCOC(=O)N1CCN(c2nc(Nc3cc(C)[nH]n3)c3ccccc3n2)CC1,26.3% (inactive)
16,O=C(O)c1ccc(-n2cc(/C=N/Nc3ccccc3)c(-c3ccc(F)cc3F)n2)cc1,15.1% (inactive)
17,Clc1ccc2c(NC3CCC(NC4CCCCC4)CC3)ccnc2c1 (stereo not given),67.3% (inactive)
18,Cc1ccccc1CCO,100% (inactive)
19,CC(=O)Oc1ccc(Br)cc1C(=O)O,101% (inactive)
20,COc1ccc(-c2cc(-c3ccc(OC)c(OC)c3)nc(SCCCCCC(=O)NO)n2)cc1,-9.93% (active)
21,COc1ccc(C(=O)CSc2nc(-c3cc(OC)ccc3OC)cc(-c3ccc(Cl)cc3)c2C#N)cc1,106% (inactive)
22,CC(=O)Nc1nc(C)c(C(=O)N/N=C/N2CCOCC2)s1,188% (inactive)
23,Fc1ccc2[nH]cc(-c3nc(-c4ccsc4)cs3)c2c1,99.3% (inactive)
24,COc1ccccc1NC(=O)COc1ccc(/C=C2/Oc3cc4occc4c(OC)c3C2=O)cc1OC,87.5% (inactive)
25,CCN(CC)CCNC(=O)c1ccc(NC(C)=O)cc1,110% (inactive)
